The panel holds about 83,000 compounds, 20% with a hit somewhere; the sample as a whole holds those more often.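 How to read the values: 0–100, growth inhibition (40 = 60% inhibited); 0, no net growth; -100 to 0, cell death (-40 = 40% of starting cells died; -100 = all dead).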 Unmarked numbers belong to inactive results. The source made the active and inactive calls. Rule for the calls: active = growth percent below 10; inactive = the rest.

Some test systems named below: SR leukemia; RPMI-8226 leukemia; OVCAR-8 ovarian; OVCAR-5 ovarian; OVCAR-4 ovarian; SK-OV-3 ovarian; IGROV1 ovarian; OVCAR-3 ovarian; HS 578T breast; NCI/ADR-RES ovarian; T-47D breast; BT-549 breast; MDA-MB-435 melanoma; SW-620 colon; MCF7 breast; HCT-116 colon; HCC-2998 colon; KM12 colon.
Holding throughout (experiment): NCI-60 one-dose screen, 48 h (100 = growth as untreated, 0 = no growth, -100 = all killed)
What all share (settings): 10 µM unless noted

Regarding `CN(C)CCNC(=O)c1ccc(-c2nc3ccc4[nH]ncc4c3c3c2COCC3)cc1`, the growth with SR leukemia is -25.1% (active); in the assay with RPMI-8226 leukemia, 44.3%; in the assay on OVCAR-8 ovarian it was 11%; with OVCAR-5 ovarian, 27.5%; with OVCAR-4 ovarian, 2.78% (active); with SK-OV-3 ovarian, 14%. For the same molecule, the growth in the assay on IGROV1 ovarian is 0.798% (active); in the assay on OVCAR-3 ovarian, -6.74% (active); with HS 578T breast it was -19.6% (active); in the assay with NCI/ADR-RES ovarian it was 92.2%; in the assay with T-47D breast, -7.62% (active); with BT-549 breast it was -16.2% (active). Also, the growth with MDA-MB-435 melanoma was 3.65% (active); with SW-620 colon, 3.1% (active); in the assay with MCF7 breast it was 0.287% (active); with HCT-116 colon, 2.59% (active); in the assay on HCC-2998 colon it was -20.8% (active); in the assay on KM12 colon it was 16.4%.
Consider `CC(=O)C1=C(C)NC(NNC(N)=S)=NC1c1ccccc1` (configuration not stated), for which the growth in the assay on SR leukemia was 112%; with RPMI-8226 leukemia it was 108%; with OVCAR-8 ovarian it was 107%; with OVCAR-5 ovarian, 90%; in the assay on OVCAR-4 ovarian it was 78%; in the assay with SK-OV-3 ovarian it was 104%. Besides, the growth with IGROV1 ovarian is 77.9%; with OVCAR-3 ovarian, 111%; with HS 578T breast, 103%; in the assay with NCI/ADR-RES ovarian it was 108%; with T-47D breast, 103%; in the assay with BT-549 breast, 92.2%. Moreover, the growth with MDA-MB-435 melanoma is 99.2%; in the assay on SW-620 colon it was 96.8%; with MCF7 breast, 101%; in the assay with HCT-116 colon it was 94.9%; with HCC-2998 colon it was 103%; with KM12 colon, 102%.
As for `O=C(NNc1nc2cc(F)ccc2n2c(CN3CCC(O)C3)ccc12)c1cnccn1` (configuration not stated), the growth in the assay with SR leukemia was 6.32% (active); with RPMI-8226 leukemia, 27.4%; in the assay with OVCAR-8 ovarian it was 13.8%; in the assay with OVCAR-5 ovarian it was 41.4%; with OVCAR-4 ovarian it was 18.9%; in the assay on SK-OV-3 ovarian, 8.37% (active). Moreover, the growth in the assay with IGROV1 ovarian was 18.2%; with OVCAR-3 ovarian, 34.9%; in the assay with HS 578T breast, 75.9%; with NCI/ADR-RES ovarian it was 2.49% (active); in the assay with T-47D breast it was 13%; in the assay on BT-549 breast, 29.5%. Besides, the growth was 27.8% with MDA-MB-435 melanoma; 24.6% in the assay on SW-620 colon; 8.92% (active) in the assay with MCF7 breast; 17.9% in the assay with HCT-116 colon; 38.5% in the assay on HCC-2998 colon; 24.9% in the assay on KM12 colon.
`C#CCOC(=O)[C@@H]1CCCN1CC#C`: the growth with SR leukemia is 95.5%; in the assay on RPMI-8226 leukemia, 71%; in the assay with OVCAR-8 ovarian, 90.4%; in the assay with OVCAR-5 ovarian, 103%; with OVCAR-4 ovarian, 91.9%; with SK-OV-3 ovarian it was 97.6%. Also, the growth was 67.3% in the assay with IGROV1 ovarian; 87.3% with OVCAR-3 ovarian; 74.8% in the assay with HS 578T breast; 85.7% in the assay with NCI/ADR-RES ovarian; 92.6% in the assay on T-47D breast; 95.2% in the assay on BT-549 breast. For the same molecule, the growth with MDA-MB-435 melanoma is 90.9%; with SW-620 colon it was 96.7%; in the assay on MCF7 breast, 74.9%; in the assay with HCT-116 colon, 81.6%; in the assay on HCC-2998 colon, 96.7%; with KM12 colon it was 91.5%.
As for `N/C(=N\C(N)=N\c1nc2ccccc2s1)c1cccc(F)c1`, the growth with SR leukemia was 48.4% [5 µM]; with RPMI-8226 leukemia, 84.4% [5 µM]; with OVCAR-8 ovarian, 98.9% [5 µM]; in the assay on OVCAR-5 ovarian it was 102% [5 µM]; in the assay with OVCAR-4 ovarian it was 133% [5 µM]; in the assay with SK-OV-3 ovarian, 93.9% [5 µM]. In addition, the growth in the assay on IGROV1 ovarian is 68.4% [5 µM]; in the assay on OVCAR-3 ovarian, 101% [5 µM]; in the assay on HS 578T breast, 93.7% [5 µM]; in the assay on NCI/ADR-RES ovarian, 86.3% [5 µM]; with T-47D breast, 74.6% [5 µM]; in the assay with BT-549 breast, 96.7% [5 µM]. For the same molecule, the growth with MDA-MB-435 melanoma was 104% [5 µM]; with SW-620 colon, 97.2% [5 µM]; with MCF7 breast, 85.8% [5 µM]; with HCT-116 colon, 89.3% [5 µM]; in the assay with HCC-2998 colon, 112% [5 µM]; with KM12 colon it was 99.9% [5 µM].
As to `COc1cc(/C=C2\C(=O)Nc3ccccc32)ccc1OCc1ccc(F)cc1`, the growth is 90.1% in the assay with SR leukemia; 107% in the assay on RPMI-8226 leukemia; 102% with OVCAR-8 ovarian; 107% in the assay with OVCAR-5 ovarian; 103% with OVCAR-4 ovarian; 114% in the assay on SK-OV-3 ovarian. For the same molecule, the growth in the assay with IGROV1 ovarian was 101%; in the assay on OVCAR-3 ovarian, 117%; in the assay on HS 578T breast, 115%; with NCI/ADR-RES ovarian, 102%; in the assay on T-47D breast it was 107%; with BT-549 breast, 116%. The growth is 103% in the assay on MDA-MB-435 melanoma; 106% in the assay with SW-620 colon; 87.8% in the assay with MCF7 breast; 107% with HCT-116 colon; 119% with HCC-2998 colon; 101% with KM12 colon.
For the molecule `CCC1=Cc2cc(OC)ccc2OC12C=Cc1cc(OC)ccc1O2` (configuration not stated), the growth in the assay on SR leukemia is 15.8%; with RPMI-8226 leukemia, 19.5%; in the assay with OVCAR-8 ovarian it was 41.3%; with OVCAR-5 ovarian it was 29.3%; in the assay with OVCAR-4 ovarian it was 56.8%; in the assay with SK-OV-3 ovarian, 24%. Further, the growth is 30.1% in the assay with IGROV1 ovarian; 16% with OVCAR-3 ovarian; 15.3% in the assay with HS 578T breast; 11.7% in the assay with NCI/ADR-RES ovarian; 52.8% in the assay with T-47D breast; 75.3% in the assay on BT-549 breast. Besides, the growth was -28.5% (active) in the assay on MDA-MB-435 melanoma; 28.3% in the assay on SW-620 colon; 15.3% with MCF7 breast; 14.2% with HCT-116 colon; 22.9% in the assay on HCC-2998 colon; 19.3% in the assay with KM12 colon.
For `CCCCCc1ccc(S(=O)(=O)Nc2cccc(-c3csc(NC(=O)CN4CCN(CCO)CC4)n3)c2)cc1`, the growth in the assay with SR leukemia was 5.04% (active); with RPMI-8226 leukemia it was 20.2%; in the assay with OVCAR-8 ovarian, 91.4%; with OVCAR-5 ovarian, 101%; with OVCAR-4 ovarian, 79.2%; with SK-OV-3 ovarian it was 89.5%. The growth in the assay with IGROV1 ovarian is 85.5%; in the assay on OVCAR-3 ovarian, 93.2%; in the assay with HS 578T breast, 69.4%; in the assay on NCI/ADR-RES ovarian, 99%; with T-47D breast, 64.5%; in the assay on BT-549 breast it was 99.9%. Moreover, the growth was 44.3% in the assay with MDA-MB-435 melanoma; 74.3% with SW-620 colon; 35.8% in the assay with MCF7 breast; 45% in the assay on HCT-116 colon; 26.9% in the assay with HCC-2998 colon; 54% with KM12 colon.
As to `CC1=CC(=O)C2=C(C)CC(OC(=O)CCc3ccccc3)[C@@H]3[C@H](OC(=O)[C@@H]3C)[C@@H]12` (some centres not stated), the growth with SR leukemia was 86.8%; with RPMI-8226 leukemia, 74.7%; in the assay on OVCAR-8 ovarian, 96.8%; in the assay on OVCAR-5 ovarian, 95.9%; with OVCAR-4 ovarian it was 91.6%; with SK-OV-3 ovarian, 91.6%. For the same molecule, the growth in the assay with IGROV1 ovarian was 82.7%; in the assay with OVCAR-3 ovarian, 98.6%; with HS 578T breast, 104%; in the assay on NCI/ADR-RES ovarian, 98.2%; in the assay with T-47D breast it was 96.5%; with BT-549 breast, 98.9%. Further, the growth in the assay on MDA-MB-435 melanoma is 93.3%; in the assay with SW-620 colon, 96.7%; in the assay with MCF7 breast, 83.9%; in the assay with HCT-116 colon, 69.2%; in the assay on HCC-2998 colon, 102%; with KM12 colon, 91.2%.
